From PubChem BioAssay
FLuc inh: inhibitors of firefly (Photinus pyralis) luciferase; 2.5% of 76,000 active; purified P. pyralis luciferase, luminescence, biochemical; AID 1347043; Potency, µM (highest dose often 115 µM), most hits filed as inhibitors; further: nearly all actives have a fitted effect of over 65% in size
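Purified 10nM P. pyralis luciferase with 10uM D-luciferin and 10uM ATP in 50mM Tris acetate pH 7.5, 10mM Mg acetate, 0.01% Tween-20, 0.05% BSA. qHTS titration; luminescence read by CCD imager.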
NPR1 antag: human Npr1 receptor antagonism | HEK293 hNpr1 GloSensor cGMP, ANP-stimulated luminescence | Potency, µM (top dose mostly 46.3 µM), without a hit: at the top dose activity change, negative = inhibition, hits mostly inhibitors | 1.6% of 76,000 active; calls by dose curve; further: nearly all actives have a fitted effect of over 60% in size
Target sequence (P16066 whole entry, looked up): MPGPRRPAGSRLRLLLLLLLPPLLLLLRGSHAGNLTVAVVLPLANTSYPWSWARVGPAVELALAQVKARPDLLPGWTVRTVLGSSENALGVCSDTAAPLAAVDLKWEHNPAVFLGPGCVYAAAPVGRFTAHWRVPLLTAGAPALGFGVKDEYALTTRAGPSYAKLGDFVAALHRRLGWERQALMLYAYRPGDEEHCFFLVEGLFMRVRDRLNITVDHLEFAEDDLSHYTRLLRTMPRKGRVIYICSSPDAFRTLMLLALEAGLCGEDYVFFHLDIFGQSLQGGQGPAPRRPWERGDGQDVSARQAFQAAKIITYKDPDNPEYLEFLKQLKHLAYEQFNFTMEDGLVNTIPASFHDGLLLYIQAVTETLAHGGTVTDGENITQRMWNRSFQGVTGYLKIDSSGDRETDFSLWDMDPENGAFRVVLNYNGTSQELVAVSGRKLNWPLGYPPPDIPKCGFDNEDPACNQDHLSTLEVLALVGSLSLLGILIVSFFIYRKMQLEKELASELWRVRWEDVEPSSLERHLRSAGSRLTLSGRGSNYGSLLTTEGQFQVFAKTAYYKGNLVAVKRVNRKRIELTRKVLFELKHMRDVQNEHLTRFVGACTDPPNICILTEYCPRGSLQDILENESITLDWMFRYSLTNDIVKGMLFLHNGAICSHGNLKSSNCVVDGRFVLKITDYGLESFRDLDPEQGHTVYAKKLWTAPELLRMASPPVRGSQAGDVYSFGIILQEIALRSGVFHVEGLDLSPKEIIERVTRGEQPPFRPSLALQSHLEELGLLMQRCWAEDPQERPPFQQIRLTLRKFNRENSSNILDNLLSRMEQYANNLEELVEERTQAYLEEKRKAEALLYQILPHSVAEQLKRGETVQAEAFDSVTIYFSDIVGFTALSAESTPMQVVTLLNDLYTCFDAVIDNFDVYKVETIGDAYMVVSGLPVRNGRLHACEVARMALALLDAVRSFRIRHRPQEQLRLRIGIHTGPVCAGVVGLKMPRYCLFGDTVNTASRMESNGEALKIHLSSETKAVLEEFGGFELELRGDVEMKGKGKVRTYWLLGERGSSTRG
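Compound pre-incubated 30 min at room temperature on GloSensor-loaded HEK293 cells stably carrying hNpr1 and the pGS-40F cGMP biosensor. Stimulation uses hNppA at 0.1 nM final; luminescence is taken at baseline and 20 min post-agonist.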
HEK293 viab: counter-screen for SNCA expression inhibitors: cell viability | HEK-293-SNCA-luc viability, GF-AFC fluorescence, 24 h | Potency, µM (titrated, usually from 57.1 µM), for inactives: at the top dose activity change, negative = cytotoxicity, actives largely listed as cytotoxic | 0.12% of 150,000 active;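 further: 0% = DMSO-treated cells and -100% = medium-only wells without cells; nearly all actives have a fitted effect of over 30% in size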
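Cytotoxicity counterscreen: after 24 h compound treatment of genome-edited SNCA-luciferase HEK-293 cells, live-cell protease substrate GF-AFC read by fluorescence after 30 min; activity scaled between DMSO (0%) and medium-only (-100%), curves Hill-fitted.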
NIH3T3 tox: cytotoxic compounds in NIH 3T3 cells | NIH 3T3 viability, CellTiter-Glo ATP luminescence, 48-72 h | Potency, µM (top dose mostly 96.7 µM), for inactives: top-dose activity change, negative = cytotoxicity, hits mostly inhibitors | 4.3% of 94,000 active | AID 1345082; further: nearly all actives have a fitted effect of over 55% in size
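Viability of NIH 3T3 cells after 48 or 72 hr compound treatment at 37 °C was assessed by CellTiter-Glo, with luminescence imaged following a 10 min room-temperature step.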
SNCA expr inh: reduces expression of the alpha-synuclein gene. HEK-293 SNCA-luciferase knock-in, luminescence, 24 h. Potency, µM (doses to about 57.2 µM), for the others: top-dose activity change, negative = inhibition, usual class: inhibitors. 0.17% of 140,000 active;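 further: plate controls were DMSO cells for no effect and cell-free wells for full effect; nearly all actives have a fitted effect of over 45% in size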
HEK cytotox: HEK 293 cell cytotoxicity. HEK 293 viability, ATP luminescence (CellTiter-Glo), 48-72 h. Potency, µM (highest dose often 115 µM), for the others: top-dose activity change, negative = cytotoxicity, usual class: inhibitors. 6.6% of 94,000 active; further: nearly all actives have a fitted effect of over 60% in size
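Viability of HEK 293 cells, plated at 250 cells/well, was judged by cellular ATP after compound treatment for 48 or 72 hr. Luminescence was imaged 10 min after CellTiter-Glo addition at room temperature.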
* marks the source's active call; other numbers are inactive results; i = inactive; ? = inconclusive; · = not tested or not shown; ! = a repeat was not active; [ ] = another dose, or the depositor's remark. Rows were chosen to be rich in hits. Some 7.4% of all compounds tested hit in one or more screens of this group. Unless noted, the call rests on the fitted dose curve; in most records, active means well fitted curve in the direction sought with a large enough effect; inconclusive means small, poorly fitted or top-dose-only effect, or another doubt; inactive means no such curve, though single readings can be large; an effect the other way counts as inactive or inconclusive. Unless noted, on the % scale 0 is the no-effect control and ±100 the full control effect; potency means the concentration at half of the fitted maximal effect.

SMILES | FLuc inh | NPR1 antag | HEK293 viab | NIH3T3 tox | SNCA expr inh | HEK cytotox
CCn1c(=O)c2ccnn2c2ccc(C(=O)Nc3ccc(C)c(F)c3)cc21 | i | 4% | -16% | -6% | -17% | 45µM*
CNC(=O)c1cc(C2CC2)nc2onc(C3CCN(C(=O)c4cccc(OC)c4)C3)c12 (stereo not given) | · | · | · | -4% | · | i
Cc1ccc(Nc2ccnc(N3CCC(NC(=O)c4ccc(C(F)(F)F)cc4)CC3)n2)cc1 | · | · | ? | 13µM* | 25µM* | ?
CCOc1ccccc1C(=O)N1CCN(c2cc(-c3cccs3)[nH]n2)CC1 | i | -23% | 5% | ? | 26% | 40µM*
COc1ccccc1-c1cc(C(=O)Nc2ccc(Cl)cc2)c2cnn(C)c2n1 | · | · | · | ? | · | 22µM*
O=C(NC1CCN(c2cc(-c3ccccc3)[nH]n2)CC1)c1ccsc1 | ? | -19% | 4% | -6% | 116% | 79µM*
CCc1nc2c(c(-c3ccc(Cl)cc3)n1)CN(C(C)=O)CC2 | i | -1%[70.6 µM] | -7%[87.6 µM] | -26%[138 µM] | -14%[87.6 µM] | -26%[172 µM]
N#Cc1ccc(O[C@@H]2c3ccccc3C[C@H]2N2CCC[C@@H](N)C2)c(Cl)c1 | · | · | -16% | · | · | ·
CN1C[C@@H](NC(=O)c2ccc(C#N)cc2)C[C@H]1c1nc(-c2cncnc2)no1 | 45µM* | 2%[70.6 µM] | 5%[87.6 µM] | -13%[174 µM] | 12%[87.6 µM] | ?
CN1CCN(C(=O)[C@@H]2[C@@H](CC(=O)O)c3cccnc3C(=O)N2Cc2ccccc2)CC1 | · | · | 2%[23.9 µM] | -16%[46.1 µM] | 1%[25.6 µM] | ?
O=C(NC1CCCC1)c1cc(C2CC2)nc2onc(C3CCNCC3)c12 | · | · | 0% | -24% | -13% | -17%
COc1cccc(-c2noc(Nc3cc(OC)c(OC)c(OC)c3)n2)c1 | ? | 7% | ? | ? | 84% | 45µM*
COc1ccc(NC(=O)N2CCC(Oc3ccc(-c4noc(C5CC5)n4)cc3)C2)cc1 (stereo not given) | ? | ? | -4% | -21% | 50% | ?
CN1c2cc(C(=O)Nc3cccc(Br)c3)ccc2C(=O)N2CCCCCC21 (stereo not given) | ? | 1% | 0%[12.5 µM] | ? | 129% | ?
Fc1cccc(Cc2noc(-c3nc(-c4ccccc4)no3)n2)c1 | i | -2% | 11% | -15% | 60% | ?
COc1ncc(-c2nccc3c(=O)cc(N(C)c4ccccc4)oc23)cn1 | i | 1%[70.6 µM] | 5%[87.6 µM] | 32µM* | 6%[87.6 µM] | -26%[172 µM]
N#Cc1cccnc1-c1ccc(C(=O)N2CCC(NC(=O)Cc3cccc(Cl)c3)CC2)cc1 | · | · | -11%[12.5 µM] | ? | -2% | ?
Cc1ccc(C(=O)N2CCN(c3nccc(Nc4ccccc4F)n3)CC2)cc1 | · | · | -11% | ? | ? | 45µM*!
CN(C)c1cc(=O)c2ccnc(-c3ccccc3Oc3ccccc3)c2o1 | i | 1%[70.6 µM] | 7%[87.6 µM] | ? | 111%[87.6 µM] | ?
CCN1c2cc(C(=O)Nc3ccc(Br)c(C)c3)ccc2C(=O)N2CCCC21 (stereo not given) | i | 0% | -3%[12.5 µM] | -20% | 73% | ?
CCn1ccc(C(=O)N2CCC3(CC2)CC(c2nnc(COC)o2)N(C)C3)n1 (stereo not given) | · | · | 6% | -2% | -9% | i
Cc1nn(-c2ccccc2)c2c1C(C1CC1)N(C1CCN(Cc3ccc(C#N)cc3)CC1)C2=O (stereo not given) | · | · | · | -9% | · | 2%
CCO[C@H]1CN(C(=O)CCc2nc3c(C)c(C)ccc3[nH]2)C[C@@H]1O | i | 8% | -2% | 1% | -9% | -3%
O=C(NC1CCN(Cc2ccc(-c3ccsc3)cc2)C1)c1cccnc1 (stereo not given) | · | · | -3% | ? | -17% | ?
Cc1ccsc1C(=O)C1CCCN(Cc2cc(F)ccc2-n2cccn2)C1 (stereo not given) | i | -2% | 5% | ? | -3% | 40µM*
SMILES | FLuc inh | NPR1 antag | HEK293 viab | NIH3T3 tox | SNCA expr inh | HEK cytotox
Cc1ccc(S(=O)(=O)N2CCC(CCC(=O)NCCc3ccccc3)CC2)cc1 | · | · | 3% | ? | -3% | ?
O=c1[nH]c(C2CCCN(Cc3cccc(-c4ccc(F)cc4F)c3)C2)nc2ccc(F)cc12 (stereo not given) | i | ? | -3% | ? | ? | 40µM*
CN1CCN(CCCNc2nccc(-c3ccccn3)n2)CC1 | i | 8% | -3% | -2% | 11% | i
COCCNc1ncc(-c2cccc(N)c2)c2c1OCC2 | 25µM* | -17%[70.6 µM] | -8%[87.6 µM] | ? | 17%[87.6 µM] | ?
COc1ccc(CN2CC(N(C)c3ccccc3C)C2)cc1 | · | · | -25%[87.6 µM] | 79µM* | -21%[87.6 µM] | ?
CN(C)S(=O)(=O)N1CC(N2CC(C(=O)N3CCCC3)CC2=O)C1 (stereo not given) | · | · | 4% | -7% | 18% | -1%
COc1cccc(-c2cnc3[nH]cc(CC(N)=O)c3c2)c1 | 89µM* | -19%[70.6 µM] | 4%[87.6 µM] | 71µM* | 0%[87.6 µM] | -19%[230 µM]
CC1=C[C@@H](CNC(=O)CC2(CC(=O)O)CCCC2)[C@H](C(C)C)C[C@H]1Cc1nc2ccccc2n1C | i | 1% | ? | ? | -1% | ?
Cn1ccnc1C(=O)N1CCC(Cc2ccc(CCC(=O)N3CCCC3)cc2)CC1 | · | · | -26% | ? | -14% | 40µM*
CCN1c2cc(C(=O)Nc3ccc(C)c(C)c3)ccc2C(=O)N2CCCCC21 (stereo not given) | i | -10% | 13%[12.5 µM] | 28µM* | -20% | 28µM*
COc1cccc(-c2ccc(S(=O)(=O)N3CCSCC3)cc2)n1 | i | -5% | -2% | ? | 10% | 45µM*
C[C@H](O)c1c(-c2ccc(Cl)cc2)noc1C(=O)NC1CC1 | i | -8%[70.6 µM] | 2%[87.6 µM] | ? | 18%[87.6 µM] | 112µM*
CN1CCc2c([nH]c3ccccc23)C12CCN(C(=O)c1ccc(Cn3ccnc3)o1)CC2 | i | 1% | -13%[12.5 µM] | -24% | 14% | 89µM*
O=C(CN1C(=O)C(c2ccccc2)=NC12CCCCC2)NCc1ccccc1 | i | 0% | 7%[12.5 µM] | ? | 9% | 45µM*
Cc1cccc(-c2noc(CCC(=O)N3CCC(C)(c4noc(C)n4)CC3)n2)c1 | i | -12% | 6% | ? | ? | 45µM*
